# Assay results as given in PubChem BioAssay (EPA / NIEHS).
# The source made the active and inactive calls. How the source made its calls: active means hit-call score of the fitted dose curve at least 0.9, where 1 is the maximum; inactive means score below 0.9.
# Assays:
# [1] = ATG_GLI_CIS: Attagene CIS-FACTORIAL HepG2 Assay for human Zinc Finger Protein GLI1 (AID 2282945); details: HepG2, Attagene cis-factorial reporter mRNA, GLI element; actives raise or lower the signal
# How it was run: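 Transiently transfected HepG2 cells report endogenous transcription factor activity via cis-element-driven reporter units. After 24 h compound exposure, reporter mRNA was measured by RT-PCR with capillary electrophoresis; bidirectional fitting against DMSO baseline.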
# [2] = ATG_GRE_CIS: Attagene CIS-FACTORIAL HepG2 Assay for human Glucocorticoid Response Elements (GRE) (AID 2282947); details: HepG2 GRE cis-reporter, Attagene multiplex mRNA; actives raise or lower the signal
# How it was run: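 Fluorescence intensity of reporter-specific cDNA fragments, separated by capillary electrophoresis, provides the signal. Constructs carry cis-regulating promoters in transiently transfected HepG2 liver cells; 24 h incubation; fitting is bidirectional against DMSO.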
# [3] = ATG_ISRE_CIS: Attagene CIS-FACTORIAL HepG2 Assay for human Interferon Regulatory Factor 1 (IRF1) binding to an Interferon-Stimulated Response Element (ISRE) (AID 2282948); details: HepG2 ISRE cis-reporter (Attagene), mRNA transcription readout; actives raise or lower the signal
# How it was run: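 Read-out: fluorescent RT-PCR products resolved by capillary electrophoresis, reporting endogenous transcription factor activity via ISRE-driven reporter mRNA in transfected HepG2 cells dosed for 24 h; gain or loss fitted relative to DMSO.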
# [4] = ATG_M_32_CIS: Attagene CIS-FACTORIAL HepG2 Assay for M32 Transcription Factor (Internal Marker) (AID 2282949); details: HepG2 Attagene cis-factorial M32 reporter, mRNA; actives raise or lower the signal;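 further: background control marker of the multiplexed CIS panel rather than a real target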
# How it was run: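 HepG2 transfectants (cis-regulated reporter transcription units) dosed 24 h. Reporter mRNA by RT-PCR plus CE, analysed as gain or loss relative to DMSO.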
# [5] = ATG_M_06_CIS: Attagene CIS-FACTORIAL HepG2 Assay for M06 Transcription Factor (Internal Marker) (AID 2282950); details: HepG2 Attagene CIS-FACTORIAL M06 internal marker reporter; actives raise or lower the signal
# How it was run: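 Cells (HepG2, transiently carrying cis-driven reporter units) receive chemical for 24 h before RNA isolation. Reporter cDNA is PCR-amplified, FAM-labelled by primer extension, HpaI-digested and sized on a capillary analyser.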
# [6] = molecular target: Hypoxia-inducible factor 1-alpha (Homo sapiens) (UniProt Q16665); experiment: ATG_HIF1a_CIS: Attagene CIS-FACTORIAL HepG2 Assay for human Hypoxia Inducible Factor 1 (HIF1A) (AID 2282951); details: HepG2 Attagene cis-factorial HIF1a reporter transcription; actives raise or lower the signal
# Sequence of Hypoxia-inducible factor 1-alpha (Homo sapiens) (Q16665 whole entry, looked up): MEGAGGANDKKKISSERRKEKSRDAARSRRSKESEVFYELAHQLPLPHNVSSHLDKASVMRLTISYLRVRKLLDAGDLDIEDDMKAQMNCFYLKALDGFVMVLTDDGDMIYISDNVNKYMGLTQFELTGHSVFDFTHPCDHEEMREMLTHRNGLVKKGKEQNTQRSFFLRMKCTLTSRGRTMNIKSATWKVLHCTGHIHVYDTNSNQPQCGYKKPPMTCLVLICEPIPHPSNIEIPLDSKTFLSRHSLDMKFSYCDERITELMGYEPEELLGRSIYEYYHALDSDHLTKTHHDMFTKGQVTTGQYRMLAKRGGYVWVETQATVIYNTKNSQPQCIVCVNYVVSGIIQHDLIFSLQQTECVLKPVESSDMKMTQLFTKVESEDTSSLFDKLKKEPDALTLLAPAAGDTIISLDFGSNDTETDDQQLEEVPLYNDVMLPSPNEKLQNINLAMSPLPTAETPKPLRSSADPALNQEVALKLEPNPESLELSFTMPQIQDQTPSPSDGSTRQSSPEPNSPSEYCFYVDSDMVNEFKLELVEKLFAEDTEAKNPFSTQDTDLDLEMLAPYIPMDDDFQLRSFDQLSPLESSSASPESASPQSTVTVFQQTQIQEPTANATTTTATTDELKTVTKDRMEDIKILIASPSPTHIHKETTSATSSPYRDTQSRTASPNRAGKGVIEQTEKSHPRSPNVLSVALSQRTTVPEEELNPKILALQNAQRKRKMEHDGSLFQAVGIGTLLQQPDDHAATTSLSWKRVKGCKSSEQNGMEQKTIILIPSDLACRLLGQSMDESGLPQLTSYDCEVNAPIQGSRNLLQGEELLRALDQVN
# How it was run: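 HepG2 cells transiently transfected with multiplexed cis-promoter reporter units; reporter mRNA read 24 h after dosing by RT-PCR, 6-FAM primer-extension labelling, HpaI digestion and capillary electrophoresis. Bidirectional fit versus DMSO baseline.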
# [7] = molecular target: Hepatocyte nuclear factor 6 (Homo sapiens) (UniProt Q9UBC0); experiment: ATG_HNF6_CIS: Attagene CIS-FACTORIAL HepG2 Assay for human Hepatocyte Nuclear Factor 6 (HNF6) (AID 2282952); details: HepG2 Attagene cis-factorial HNF6 reporter transcription; actives raise or lower the signal
# Sequence of Hepatocyte nuclear factor 6 (Homo sapiens) (Q9UBC0 whole entry, looked up, the tested form may be a part): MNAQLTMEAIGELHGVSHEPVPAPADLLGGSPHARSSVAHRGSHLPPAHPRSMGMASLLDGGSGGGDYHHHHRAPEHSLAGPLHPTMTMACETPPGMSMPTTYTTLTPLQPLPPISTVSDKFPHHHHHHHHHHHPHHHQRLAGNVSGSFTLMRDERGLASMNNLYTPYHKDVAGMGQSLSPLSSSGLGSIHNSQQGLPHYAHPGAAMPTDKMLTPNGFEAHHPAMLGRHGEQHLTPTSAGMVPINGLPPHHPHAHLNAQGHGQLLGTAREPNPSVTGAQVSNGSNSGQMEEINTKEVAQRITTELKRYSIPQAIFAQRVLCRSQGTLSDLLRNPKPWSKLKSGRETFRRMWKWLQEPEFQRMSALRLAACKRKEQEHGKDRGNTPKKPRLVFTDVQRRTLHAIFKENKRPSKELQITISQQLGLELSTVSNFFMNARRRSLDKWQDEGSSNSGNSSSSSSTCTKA
# How it was run: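 First, HepG2 cells were transfected with the multiplexed cis reporter library and dosed with chemical for 24 h. Next, RNA was reverse-transcribed, PCR-amplified and fluorescently labelled. Finally, HpaI-digested fragments were read by capillary electrophoresis.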
# [8] = molecular target: Heat shock factor protein 1 (Homo sapiens) (UniProt Q00613); experiment: ATG_HSE_CIS: Attagene CIS-FACTORIAL HepG2 Assay for human Heat Shock Transcription Factor 1 (HSE) (AID 2282953); details: HepG2 HSE cis-reporter, Attagene RNA transcription; actives raise or lower the signal
# Sequence of Heat shock factor protein 1 (Homo sapiens) (Q00613 whole entry, looked up): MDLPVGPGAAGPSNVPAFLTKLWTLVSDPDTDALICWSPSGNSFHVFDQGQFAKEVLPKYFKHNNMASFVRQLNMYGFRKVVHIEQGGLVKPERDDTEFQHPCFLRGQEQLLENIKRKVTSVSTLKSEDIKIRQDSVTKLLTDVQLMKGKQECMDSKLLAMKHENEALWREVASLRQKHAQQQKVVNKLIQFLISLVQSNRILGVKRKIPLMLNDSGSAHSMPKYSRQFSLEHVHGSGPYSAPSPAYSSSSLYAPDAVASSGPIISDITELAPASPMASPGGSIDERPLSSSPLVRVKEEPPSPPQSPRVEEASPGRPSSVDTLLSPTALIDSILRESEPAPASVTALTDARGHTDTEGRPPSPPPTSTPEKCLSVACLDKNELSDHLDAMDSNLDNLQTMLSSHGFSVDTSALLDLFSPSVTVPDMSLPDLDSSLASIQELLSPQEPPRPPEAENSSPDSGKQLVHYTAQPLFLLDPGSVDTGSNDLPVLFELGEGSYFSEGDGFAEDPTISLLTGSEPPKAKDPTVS
# How it was run: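 Liver-derived HepG2 cells carry transiently introduced multiple reporter units governed by cis promoters. Reporter RNA measured 24 h post-dose through reverse transcription, PCR amplification, fluorescent labelling and capillary electrophoresis, normalised to DMSO.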
# [9] = ATG_MRE_CIS: Attagene CIS-FACTORIAL HepG2 Assay for human Metal Responsive Element (MRE) (AID 2282954); details: HepG2 MRE cis-reporter transcription, Attagene multiplex; actives raise or lower the signal
# How it was run: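 Measured here is mRNA induction from an MRE cis-element reporter in HepG2 after 24 h, quantified by fluorescence of labelled RT-PCR products on capillary electrophoresis; gain- and loss-of-signal fits use DMSO as baseline.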
# [10] = molecular target: Paired box protein Pax-6 (Homo sapiens) (UniProt P26367); experiment: ATG_Pax6_CIS: Attagene CIS-FACTORIAL HepG2 Assay for human Paired Box 6 (PAX6) (AID 2282956); details: HepG2 CIS-FACTORIAL PAX6 reporter transcription, RNA readout; actives raise or lower the signal
# Sequence of Paired box protein Pax-6 (Homo sapiens) (P26367 whole entry, looked up): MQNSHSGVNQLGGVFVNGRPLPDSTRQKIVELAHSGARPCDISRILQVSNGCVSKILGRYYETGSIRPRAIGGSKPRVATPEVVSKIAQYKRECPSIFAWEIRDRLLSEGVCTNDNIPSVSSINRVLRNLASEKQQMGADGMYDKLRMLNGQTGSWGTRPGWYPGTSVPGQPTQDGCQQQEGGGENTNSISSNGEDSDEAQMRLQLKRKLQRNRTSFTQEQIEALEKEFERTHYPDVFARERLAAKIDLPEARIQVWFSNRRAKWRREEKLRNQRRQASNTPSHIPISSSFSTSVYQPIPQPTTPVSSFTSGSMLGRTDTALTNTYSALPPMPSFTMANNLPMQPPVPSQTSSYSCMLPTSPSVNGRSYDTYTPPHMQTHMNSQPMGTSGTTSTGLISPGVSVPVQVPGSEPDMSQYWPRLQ
# How it was run: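 Readout: reporter transcript fluorescence after RT-PCR and capillary electrophoresis. Cells: HepG2, transiently transfected with cis-regulated MRTUs. Exposure 24 h. Gain or loss of signal fitted bidirectionally relative to DMSO.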
# [11] = ATG_PXRE_CIS: Attagene CIS-FACTORIAL HepG2 Assay for human Pregnane X Receptor Element (PXRE) (AID 2282957); details: HepG2 Attagene CIS-FACTORIAL PXRE reporter, mRNA; actives raise or lower the signal
# How it was run: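 After a 24 h chemical incubation, total RNA from transfected HepG2 cells was reverse-transcribed and reporter cDNA amplified, FAM-labeled, HpaI-digested and sized by capillary electrophoresis. DMSO served as baseline for bidirectional curve fitting.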
# [12] = ATG_PPRE_CIS: Attagene CIS-FACTORIAL HepG2 Assay for human Peroxisome Proliferator-activated Response Element (PPRE) (AID 2282958); details: HepG2 PPRE cis-element reporter, Attagene transcription factor profiling; actives raise or lower the signal
# How it was run: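 HepG2 cells transiently transfected with multiplexed cis-element reporter units measure endogenous transcription factor activity. After 24 h compound exposure, reporter mRNA is quantified by RT-PCR, 6-FAM labeling, HpaI digestion and capillary electrophoresis; bidirectional fits are made against DMSO baseline.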
# [13] = ATG_RORE_CIS: Attagene CIS-FACTORIAL HepG2 Assay for human RAR-related Orphan Receptor Element (RORE) (AID 2282959); details: HepG2 Attagene cis-factorial RORE reporter, mRNA; actives raise or lower the signal
# How it was run: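 HepG2 cells transiently transfected with multiple cis-element reporter transcription units, exposed to chemical for 24 h. Reporter mRNA quantified by RT-PCR, 6-FAM primer-extension labeling, HpaI digestion and capillary electrophoresis; bidirectional fit versus DMSO baseline.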
# [14] = ATG_Sox_CIS: Attagene CIS-FACTORIAL HepG2 Assay for human SRY-box transcription factor (SOX) (AID 2282960); details: HepG2 Attagene cis-factorial SOX reporter, mRNA; actives raise or lower the signal
# How it was run: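 HepG2 cells transiently transfected with cis-element-driven multiple reporter transcription units, dosed 24 h; reporter mRNA measured by RT-PCR, FAM labelling, HpaI digestion and capillary electrophoresis. Bidirectional fit versus DMSO baseline.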
# [15] = molecular target: Transcription factor Sp1 (Homo sapiens) (UniProt P08047); experiment: ATG_Sp1_CIS: Attagene CIS-FACTORIAL HepG2 Assay for human Specificity Protein 1 (Sp1) (AID 2282961); details: HepG2 Sp1 cis-reporter transcription, actives raise or lower the signal
# Sequence of Transcription factor Sp1 (Homo sapiens) (P08047 whole entry, looked up): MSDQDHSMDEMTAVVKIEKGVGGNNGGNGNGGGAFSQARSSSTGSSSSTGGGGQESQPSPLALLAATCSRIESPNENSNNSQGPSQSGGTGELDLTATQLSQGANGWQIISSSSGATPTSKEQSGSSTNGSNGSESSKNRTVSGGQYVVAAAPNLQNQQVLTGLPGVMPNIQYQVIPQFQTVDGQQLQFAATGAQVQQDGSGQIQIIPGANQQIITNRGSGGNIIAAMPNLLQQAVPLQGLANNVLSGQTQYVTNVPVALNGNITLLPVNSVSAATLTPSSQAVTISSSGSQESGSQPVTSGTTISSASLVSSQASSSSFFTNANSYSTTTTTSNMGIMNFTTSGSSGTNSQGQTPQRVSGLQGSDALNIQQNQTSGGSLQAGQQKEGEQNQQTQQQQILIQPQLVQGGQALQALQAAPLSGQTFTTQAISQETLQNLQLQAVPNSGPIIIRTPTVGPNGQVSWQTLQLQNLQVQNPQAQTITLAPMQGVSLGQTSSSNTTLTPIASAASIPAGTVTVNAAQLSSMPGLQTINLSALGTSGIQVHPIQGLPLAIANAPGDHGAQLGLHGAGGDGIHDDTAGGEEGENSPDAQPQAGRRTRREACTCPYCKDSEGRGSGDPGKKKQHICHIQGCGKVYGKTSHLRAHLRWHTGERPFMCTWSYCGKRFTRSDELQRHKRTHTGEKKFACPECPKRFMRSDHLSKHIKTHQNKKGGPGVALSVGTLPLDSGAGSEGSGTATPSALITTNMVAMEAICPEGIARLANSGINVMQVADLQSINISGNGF
# How it was run: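 HepG2 cells transiently transfected with multiple reporter transcription units driven by cis-regulatory elements; Sp1-responsive reporter mRNA measured 24 h after dosing by RT-PCR and capillary electrophoresis fluorescence, fitted bidirectionally against DMSO baseline.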
# [16] = ATG_SREBP_CIS: Attagene CIS-FACTORIAL HepG2 Assay for human Sterol Regulatory Element Binding (SREBP) (AID 2282962); details: HepG2 Attagene cis-factorial SREBP reporter, mRNA; actives raise or lower the signal
# How it was run: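 Readout: fluorescent reporter-transcript peaks resolved by capillary electrophoresis after RT-PCR. Cells were human HepG2 carrying transfected cis-promoter reporter constructs, dosed for 24 h. Gain or loss of signal was fitted against DMSO controls.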
# [17] = molecular target: Signal transducer and activator of transcription 3 (Homo sapiens) (UniProt P40763); experiment: ATG_STAT3_CIS: Attagene CIS-FACTORIAL HepG2 Assay for human Signal Transducer and Activator of Transcription 3 (STAT3) (AID 2282963); details: HepG2, Attagene cis-factorial STAT3 reporter transcription; actives raise or lower the signal
# Sequence of Signal transducer and activator of transcription 3 (Homo sapiens) (P40763 whole entry, looked up, the tested form may be a part): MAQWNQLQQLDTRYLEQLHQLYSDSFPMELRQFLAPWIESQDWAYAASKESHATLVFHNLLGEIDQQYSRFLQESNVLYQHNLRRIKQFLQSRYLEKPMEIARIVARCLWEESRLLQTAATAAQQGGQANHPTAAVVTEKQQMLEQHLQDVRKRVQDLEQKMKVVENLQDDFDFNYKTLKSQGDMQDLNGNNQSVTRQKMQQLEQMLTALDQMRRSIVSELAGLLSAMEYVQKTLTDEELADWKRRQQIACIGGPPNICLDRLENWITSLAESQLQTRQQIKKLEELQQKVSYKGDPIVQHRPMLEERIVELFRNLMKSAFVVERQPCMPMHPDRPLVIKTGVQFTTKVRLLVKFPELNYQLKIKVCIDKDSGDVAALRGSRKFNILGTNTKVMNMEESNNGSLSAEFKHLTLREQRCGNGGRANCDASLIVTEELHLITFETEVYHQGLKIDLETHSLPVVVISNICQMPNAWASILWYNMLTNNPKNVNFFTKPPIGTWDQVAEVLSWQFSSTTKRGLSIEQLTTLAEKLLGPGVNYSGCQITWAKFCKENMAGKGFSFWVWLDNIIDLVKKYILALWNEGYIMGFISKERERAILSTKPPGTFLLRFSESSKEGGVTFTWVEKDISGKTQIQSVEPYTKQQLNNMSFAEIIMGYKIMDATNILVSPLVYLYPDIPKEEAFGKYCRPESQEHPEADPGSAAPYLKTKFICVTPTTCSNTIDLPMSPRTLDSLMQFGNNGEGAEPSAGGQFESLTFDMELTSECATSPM
# How it was run: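 Fluorescence intensity of 6-FAM-labelled reporter fragments, separated by capillary electrophoresis after RT-PCR, gave the signal. Cells were HepG2 transfected with cis-element reporter units and treated 24 h; fitting was bidirectional relative to DMSO.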
# [18] = ATG_TA_CIS: Attagene CIS-FACTORIAL HepG2 Assay for human TA Basal Promoter (AID 2282964); details: HepG2 Attagene CIS-factorial TA basal promoter reporter; actives raise or lower the signal
# How it was run: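 Background internal-marker endpoint from a 52-component HepG2 cis-reporter panel. Cells treated 24 h; reporter transcripts quantified via RT-PCR and CE fluorescence against DMSO baseline.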
# [19] = ATG_PBREM_CIS: Attagene CIS-FACTORIAL HepG2 Assay for human Phenobarbital-responsive Enhancer Module (PBREM) (AID 2282955); details: HepG2 PBREM cis-reporter, Attagene multiplexed transcription; actives raise or lower the signal
# How it was run: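 HepG2 cells transiently transfected with multiple cis-regulated reporter transcription units; endogenous factor activity at the PBREM element measured as reporter mRNA 24 h after dosing, via RT-PCR and capillary electrophoresis of fluorescent fragments; bidirectional fitting versus DMSO.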
# [20] = molecular target: Bile acid receptor (Homo sapiens) (UniProt Q96RI1); experiment: ATG_IR1_CIS: Attagene CIS-FACTORIAL HepG2 Assay for human Nuclear Receptor Subfamily 1 Group H Member 4 (NR1H4), IR1 submotif (AID 2282946); details: IR1 reporter transcription, actives raise or lower the signal
# Sequence of Bile acid receptor (Homo sapiens) (Q96RI1 whole entry, looked up): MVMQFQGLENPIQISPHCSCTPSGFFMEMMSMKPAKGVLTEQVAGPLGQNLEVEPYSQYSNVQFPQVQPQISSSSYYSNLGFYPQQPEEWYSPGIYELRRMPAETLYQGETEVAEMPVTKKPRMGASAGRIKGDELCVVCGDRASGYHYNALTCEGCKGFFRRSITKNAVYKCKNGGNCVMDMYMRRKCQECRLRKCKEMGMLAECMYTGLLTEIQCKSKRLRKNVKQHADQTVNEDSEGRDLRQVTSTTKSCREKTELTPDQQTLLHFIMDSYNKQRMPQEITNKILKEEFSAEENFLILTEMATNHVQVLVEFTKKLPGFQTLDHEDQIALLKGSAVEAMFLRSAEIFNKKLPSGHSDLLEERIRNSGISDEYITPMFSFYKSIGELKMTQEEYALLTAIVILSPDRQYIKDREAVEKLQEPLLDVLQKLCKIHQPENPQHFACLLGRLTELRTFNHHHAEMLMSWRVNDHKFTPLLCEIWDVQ
# How it was run: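 Fluorescence of capillary-separated, HpaI-digested RT-PCR reporter products gave IR1-element mRNA induction in HepG2 cells 24 h after dosing. Endogenous transcription factors drove the cis-regulated reporters; activity was fitted bidirectionally against DMSO.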
compound,measurement,setting,value
c1ccc2scnc2c1,outcome,[1],inactive
same,outcome,[2],inactive
same,outcome,[3],inactive
same,outcome,[4],inactive
same,outcome,[5],inactive
same,outcome,[6],inactive
same,outcome,[7],inactive
same,outcome,[8],inactive
same,outcome,[9],inactive
same,outcome,[10],inactive
same,AC50,[11],55.6 µM (active)
same,outcome,[12],inactive
same,outcome,[13],inactive
same,outcome,[14],inactive
same,outcome,[15],inactive
same,outcome,[16],inactive
same,outcome,[17],inactive
same,outcome,[18],inactive
CCOC(=O)C(=O)OCC,outcome,[1],inactive
same,outcome,[2],inactive
same,outcome,[3],inactive
same,outcome,[4],inactive
same,outcome,[5],inactive
same,outcome,[6],inactive
same,outcome,[7],inactive
same,outcome,[8],inactive
same,outcome,[9],inactive
same,outcome,[19],inactive
same,outcome,[10],inactive
same,outcome,[11],inactive
same,outcome,[12],inactive
same,outcome,[13],inactive
same,outcome,[14],inactive
same,outcome,[15],inactive
same,outcome,[16],inactive
same,outcome,[17],inactive
C=C/C(C)=C/C/C=C(\C)CCC=C(C)C,outcome,[1],inactive
same,outcome,[2],inactive
same,outcome,[3],inactive
same,outcome,[4],inactive
same,outcome,[5],inactive
same,outcome,[6],inactive
same,outcome,[7],inactive
same,outcome,[8],inactive
same,outcome,[9],inactive
same,outcome,[19],inactive
same,outcome,[10],inactive
same,AC50,[11],3.8 µM (active)
same,outcome,[12],inactive
same,outcome,[13],inactive
same,outcome,[14],inactive
same,outcome,[15],inactive
same,outcome,[16],inactive
same,outcome,[17],inactive
same,outcome,[18],inactive
CC1=CC[C@@H](C(C)(C)O)CC1,outcome,[1],inactive
same,outcome,[20],inactive
same,outcome,[3],inactive
same,outcome,[5],inactive
same,outcome,[6],inactive
same,outcome,[7],inactive
same,outcome,[8],inactive
same,outcome,[9],inactive
same,outcome,[11],inactive
same,outcome,[12],inactive
same,outcome,[14],inactive
same,outcome,[15],inactive
same,outcome,[16],inactive
same,outcome,[17],inactive
same,outcome,[18],inactive
